From PubChem
Sm TGR block – blocks Schistosoma mansoni thioredoxin glutathione reductase. Q962Y6. purified TGR, DTNB reduction, TNB absorbance 405 nm. Potency, µM (doses to about 114 µM), inactives show at the highest dose activity change, negative = inhibition, most hits filed as inhibitors. 360,000 tested, 3% active; further: nearly all actives have a fitted effect of over 60% in size
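Kinetic colorimetric format: TGR-catalysed, NADPH-driven DTNB reduction monitored via TNB absorbance. Enzyme dispensed at 20 nM; compound exposure 15 min at room temperature before reaction start.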
FMDV inh – blocks foot and mouth disease virus. FMDV antiviral cell-based qHTS. Potency, µM (top dose mostly 57.9 µM), for inactives: top-dose activity change, negative = inhibition, hits mostly inhibitors. 410,000 tested, 1.2% active; calls by dose curve; tested in HEK293T cells; further: read-out not given here; nearly all actives have a fitted effect of over 45% in size
AmpC no deterg – blocks E. coli AmpC beta-lactamase in detergent-free assay | Potency, µM (titrated, usually from 57.1 µM), for inactives: at the highest dose activity change, negative = inhibition, hits mostly inhibitors | P00811 | 330,000 tested, 0.52% active | AmpC nitrocefin hydrolysis, absorbance 480 nm, 0.0001% Triton;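 further: plate controls were no compound for no effect and no enzyme for full effect; nearly all actives have a fitted effect of over 20% in size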
Target sequence (P00811 whole entry, looked up): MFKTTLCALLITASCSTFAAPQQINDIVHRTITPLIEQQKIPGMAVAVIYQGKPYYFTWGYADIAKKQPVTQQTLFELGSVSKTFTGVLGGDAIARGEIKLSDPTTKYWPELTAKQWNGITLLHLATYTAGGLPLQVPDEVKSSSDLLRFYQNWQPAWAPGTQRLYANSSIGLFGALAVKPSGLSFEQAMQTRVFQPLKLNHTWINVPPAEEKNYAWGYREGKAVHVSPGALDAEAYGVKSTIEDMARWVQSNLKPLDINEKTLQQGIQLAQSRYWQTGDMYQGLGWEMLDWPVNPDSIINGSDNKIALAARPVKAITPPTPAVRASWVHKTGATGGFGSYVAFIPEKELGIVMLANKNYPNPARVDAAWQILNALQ
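AmpC (5.3 nM in the dispensed reagent) in 20 mM phosphate pH 7.0 with 0.01% (detergent screen) or 0.0001% Triton X-100 was preincubated with compounds for 15 min at room temperature. Nitrocefin was then added from an 800 uM solution, and hydrolysis was followed at 480 nm.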
AMA1 RON2 block – disrupts binding of P. falciparum AMA1 to RON2; AlphaScreen AMA1-biotinylated RON2 peptide binding; Potency, µM (highest dose often 58.2 µM), without a hit: at the top dose activity change, negative = inhibition, hits mostly inhibitors; 360,000 tested, 0.2% active;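 further: 0% = vehicle wells and -100% = peptide control; nearly all actives have a fitted effect of over 45% in size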
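AMA1 (3D7) with his tag at 25 nM final met compounds first, then biotinylated RON2 peptide at 25 nM; detection used donor plus acceptor beads, 10 µg/mL apiece, read by AlphaScreen after 30 min at room temperature.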
AmpC detergent – inhibitors of E. coli AmpC beta-lactamase with detergent | P00811 | AmpC hydrolysis of nitrocefin, absorbance 480 nm, 0.01% Triton | Potency, µM (top dose mostly 114 µM), without a hit: at the top dose activity change, negative = inhibition, most hits filed as inhibitors | 370,000 tested, 0.041% active | AID 485294;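 further: 0% = no-compound wells and -100% = no-enzyme wells; nearly all actives have a fitted effect of over 25% in size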
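20 mM phosphate pH 7.0 + 0.01% (detergent screen) or 0.0001% Triton X-100; 5.3 nM AmpC reagent; cpd preinc 15 min RT; nitrocefin (800 uM stock) to start; A480 q20 s × 4 min; Activity was normalised to no-enzyme and no-compound control wells.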
An asterisk follows results filed as active; [ ] = another dose, or the depositor's remark. Hits are enriched below; roughly 4.1% of the tested compounds scored in any of these assays. Unless noted, the call rests on the fitted dose curve; in most records, active means well fitted curve in the direction sought with a large enough effect; inconclusive means small, poorly fitted or top-dose-only effect, or another doubt; inactive means no such curve, though single readings can be large; an effect the other way counts as inactive or inconclusive. Unless noted, on the % scale 0 is the no-effect control and ±100 the full control effect; potency means the concentration at half of the fitted maximal effect.

What do the screens show for `Cc1ccccc1OCC(=O)Nc1ccc(C)c(S(=O)(=O)N2CCCCCC2)c1`?
Sm TGR block: -1%; FMDV inh: -24%; AmpC no deterg: 7%; AMA1 RON2 block: 12%; AmpC detergent: inconclusive

What do the screens show for `CCc1ccccc1NC(=O)CSc1nc2c(oc3ccccc32)c(=O)n1C`?
Sm TGR block: 3%; FMDV inh: 2%; AmpC detergent: 3%

How did COc1ccc(C)c2sc(NC(=O)CCS(=O)(=O)c3ccccc3)nc12 do in these assays?
Sm TGR block: 5µM*; FMDV inh: -17%; AmpC no deterg: 28%; AMA1 RON2 block: -12%; AmpC detergent: 4%

Results for Fc1ccccc1N1CCN(c2nccn3nc(-c4ccc(Br)cc4)cc23)CC1 ?
Sm TGR block: 4%; FMDV inh: -10%; AmpC detergent: 17%

How did Cc1cc2[nH]c(=O)c(=O)[nH]c2cc1S(=O)(=O)N1CCN(c2cccc(C(F)(F)F)c2)CC1 do in these assays?
Sm TGR block: -9%; FMDV inh: -17%; AmpC no deterg: 3.2µM*; AMA1 RON2 block: 5%; AmpC detergent: -9%

How did CCOC(=O)CN(C)C(=O)c1cnn(-c2ncc3c(n2)-c2ccccc2CCC3)c1C do in these assays?
FMDV inh: 55%

What do the screens show for `COc1cccc(C(NC(C)=O)c2ccc3cccnc3c2O)c1` (centres undefined)?
Sm TGR block: -4%; FMDV inh: -18%; AmpC no deterg: -17%; AMA1 RON2 block: -81%; AmpC detergent: -9%

Results for CC(c1ccccc1)N1C(=O)c2cccnc2C1=O (centres undefined) ?
Sm TGR block: 3%; FMDV inh: 3%; AmpC no deterg: -4%; AMA1 RON2 block: 3%; AmpC detergent: inconclusive

Results for Cc1nc2cc(NC(=O)NCc3ccco3)ccc2o1 ?
Sm TGR block: -2%; AmpC no deterg: 0.35µM*; AMA1 RON2 block: 0%; AmpC detergent: 2%

How did C#CC[N+](C)(C)CCCCCCCCCCCC do in these assays?
Sm TGR block: 0%; FMDV inh: 22µM*; AmpC no deterg: 58%; AMA1 RON2 block: -6%[11.6 µM]; AmpC detergent: -11%

How did CCC(O)(c1ccc(OC)cc1)C(CN1CCOCC1)c1ccccc1 (centres undefined) do in these assays?
Sm TGR block: -2%; FMDV inh: -13%; AmpC no deterg: 135%; AMA1 RON2 block: 0%; AmpC detergent: 1%

Results for CN(Cc1ccccc1)c1cc2c(c3c1ccn3C)C1CCC2O1 (centres undefined) ?
FMDV inh: 0%; AMA1 RON2 block: 14µM*

What do the screens show for `COc1cc(C2c3sc(=O)[nH]c3SC3C(=O)N(c4ccc(Br)cc4)C(=O)C32)ccc1O` (centres undefined)?
Sm TGR block: -33%; FMDV inh: -2%; AmpC no deterg: 10µM*; AMA1 RON2 block: 51%; AmpC detergent: 1%

What do the screens show for `CC1CCCC(C)N1/N=C/C=C/c1ccccc1[N+](=O)[O-]` (centres undefined)?
Sm TGR block: -4%; FMDV inh: 21%; AmpC no deterg: -14%[11.4 µM]; AMA1 RON2 block: 16µM*; AmpC detergent: -11%

How did COc1cc(/C=N/NC(=O)C(Cc2c[nH]c3ccccc23)NC(=O)OCC(C)C)cc([N+](=O)[O-])c1O (centres undefined) do in these assays?
Sm TGR block: -20%; FMDV inh: 27%; AmpC no deterg: -52%; AMA1 RON2 block: 6%; AmpC detergent: -17%

How did COc1ccccc1CCNC(=O)Cc1c(C)c2cc3c(C(C)(C)C)coc3c(C)c2oc1=O do in these assays?
Sm TGR block: -9%; FMDV inh: -11%; AmpC detergent: 3%

Results for COc1ccc(-c2oc3ccc(N4CCOCC4)cc3c2C#CCO)cc1 ?
FMDV inh: 28µM*; AMA1 RON2 block: -2%

Results for N#Cc1nccnc1S(=O)(=O)c1cccs1 ?
Sm TGR block: 0.1µM*; FMDV inh: inconclusive; AmpC no deterg: -25%; AMA1 RON2 block: 5%; AmpC detergent: -14%

How did O=C(OCn1ncc(Cl)c(Cl)c1=O)c1cccc(C(F)(F)F)c1 do in these assays?
Sm TGR block: 5.6µM*; FMDV inh: 14µM*; AmpC no deterg: -28%; AMA1 RON2 block: inconclusive; AmpC detergent: -5%

What do the screens show for `COc1cc(C)ccc1OCCn1c(-c2ccc(Cl)cc2)nc2ccccc2c1=O`?
Sm TGR block: 3%; FMDV inh: -8%; AmpC detergent: 9%

How did CCOC(=O)C1=C(c2ccccc2)OC(N)=C(C#N)C1c1cccs1 (centres undefined) do in these assays?
Sm TGR block: 45µM*; FMDV inh: -2%; AmpC no deterg: -28%; AMA1 RON2 block: 6%; AmpC detergent: 5%

How did CCOC(=O)[C@]12Cc3cc4ccccc4cc3[C@H]1N(Cc1ccccc1)C(=O)c1ccccc12 do in these assays?
FMDV inh: inconclusive; AMA1 RON2 block: -10%

Results for O=C(Cn1ncn2nc(-c3cccs3)cc2c1=O)NCc1ccccc1Cl ?
Sm TGR block: -11%; FMDV inh: -8%; AmpC detergent: -1%

Results for COC(=O)c1ccc(N2C(=O)CC(N3CCN(C(=O)c4ccco4)CC3)C2=O)cc1 (centres undefined) ?
Sm TGR block: inconclusive; FMDV inh: 0%; AmpC no deterg: -10%; AMA1 RON2 block: 6%; AmpC detergent: -4%

Results for CC(=O)c1ccc(S(=O)(=O)NCCCC(=O)N(C)Cc2ccc3c(c2)OCO3)cc1 ?
Sm TGR block: 16µM*; FMDV inh: -7%; AmpC no deterg: -10%; AMA1 RON2 block: -2%; AmpC detergent: 8%

What do the screens show for `Clc1ccccc1C1Nc2cccc3cccc(c23)N1`?
Sm TGR block: 18µM*; FMDV inh: -11%; AmpC no deterg: -31%; AMA1 RON2 block: -30%; AmpC detergent: inconclusive

How did Cc1ccccc1-c1ccc(CN2CCc3nnc(CNC(=O)c4ccccn4)n3CC2)cc1 do in these assays?
FMDV inh: -18%
